# In PubChem BioAssay (NCI):
# Where “and” joins values, the source holds several entries; their conditions need not be identical. Equal entries are not always repeated. This is part of a sample that, as a whole, favours compounds with a hit. Of some 83,000 tested, about 20% had one in any assay.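 Activity criterion: percent growth below 10, measured after cells in 96-well plates were exposed to a single compound concentration for 48 hours.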 Calls of active or inactive are those of the source.
# System: MCF7 breast
# Assay: NCI-60 one-dose screen, 48 h (100 = growth as untreated, 0 = no growth, -100 = all killed)
# Conditions: 10 µM
# Method: Growth inhibition of the MCF7 human tumor cell line is measured as a screen for anti-cancer activity. Cells are grown in 96 well plates and exposed to the test compound for 48 hours. Compounds are tested at a single concentration, which is 10^-5 M for most compounds. The reported endpoint is percent growth (GI% or GIPRCNT), where numbers from 0 - 100% represent growth inhibition, and numbers from -100% - 0 represent cell death. For example, a value of 40 represents 60% growth inhibition. A value of 0 means no net growth occurred over the course of the experiment. A value of -40 indicates 40% of cells at the beginning of the experiment died by the end of the experiment. A value of -100 means all cells are dead at the end of the experiment.
# NCI-60 Human Tumor Cell Lines Screen was performed using the standard one-dose NCI protocol, which is described in more detail at https://dtp.cancer.gov/discovery_development/nci-60/default.htm.
# Compounds with GIPRCNT values below 10 were considered active. Activity score was based on GIPRCNT using the following formula: […]
# Score is 0 for GIPRCNT values of 100 or above, 50 for GIPRCNT values of 0, and 100 for GIPRCNT values of -100.
row,Compound,growth
1,CC1(C)OB(c2ccc(Cn3cc(F)c(=O)[nH]c3=O)cc2)OC1(C)C,100% (inactive)

# Same assay, conditions: 10 µM unless noted
row,Compound,growth
1,CC(=O)C1=C(C)N2C(=NC3=C(CCc4ccccc43)C2c2cccc(Br)c2)S1 (stereo not given),35.9% [100 µM] (inactive) and 33.8% [100 µM] (inactive)
2,COc1ccccc1-c1n[nH]c(-c2ccccc2O)n1,61.5% [100 µM] (inactive) and 21.6% [100 µM] (inactive)
3,Cc1cc(-c2ccc(NS(=O)(=O)c3ccccc3)c(C)c2)ccc1NS(=O)(=O)c1ccccc1,60.4% (inactive) and 82.9% (inactive)
4,COc1cc(-c2nc(SC)nc3c2CCc2ccccc2-3)cc(OC)c1OC,19.3% [100 µM] (inactive) and 8.46% [100 µM] (active)
5,O=C(O)CCCCc1ccc([N+](=O)[O-])cc1,92.4% (inactive) and 98.2% (inactive)
6,C[C@@H]1C[C@](O)([C@@H](C)Cl)C(=O)O[C@@H]2CCN3CC=C(COC(=O)[C@]1(C)O)[C@H]23,82.2% [100 µM] (inactive) and 71.5% [100 µM] (inactive)
7,CCn1c2c(c3ccccc3c1=O)C(=O)c1ccccc1-2,71.7% [100 µM] (inactive) and 21% [100 µM] (inactive)
8,COC(=O)C1CCC(=O)N1CN(C(C)=O)c1cccc(O)c1 (stereo not given),90.1% [100 µM] (inactive) and 83.5% [100 µM] (inactive)
9,CCN1CCN(CCNc2nccc(-c3c(-c4cccc(O)c4)nc4sccn34)n2)S1(=O)=O,86.8% (inactive) and 83.6% (inactive)
10,CN1CCN(C2CCN(C(=O)Nc3cc(Oc4ccc(NC(=O)C5(C(=O)Nc6ccc(F)cc6)CC5)c(F)c4)ccn3)CC2)CC1,-42.1% (active) and 76% (inactive)
11,CC(=O)C1=C(C)N2C(=NC3=C(CCc4ccccc43)C2c2ccc(Cl)cc2)S1 (stereo not given),24.9% [100 µM] (inactive) and 9.75% [100 µM] (active)
12,Cc1ccc(/C=N/Nc2ccccn2)s1,13.4% [100 µM] (inactive) and 0.177% [100 µM] (active)
13,C/C(=N\NC(=O)c1ccncc1)c1ccccc1O,13.2% (inactive) and 13.4% (inactive)
14,Nc1n[nH]c(=S)n1-c1ccc(Cl)cc1,90.8% (inactive)
15,O=C(Oc1cccc(OC(=O)c2ccccc2)c1)c1ccccc1,78.7% (inactive) and 107% (inactive)
16,Nc1cc(-c2cccc(OC(F)(F)F)c2)nc2ccc(N3CCCC3)cc12,15.4% (inactive) and 14.9% (inactive) and 15.8% (inactive)
17,NC(=S)NN=C1CCC(C2CCCCC2)CC1 (stereo not given),83% (inactive) and 95.1% (inactive)
18,COc1cc(NS(C)(=O)=O)ccc1Nc1c2ccccc2nc2c(C)cccc12,14.1% (inactive) and 14% (inactive)
19,CC(C)C1OC(N)=C(C#N)C1(C#N)C#N (stereo not given),12.9% [100 µM] (inactive) and 2.2% [100 µM] (active)

row,Compound,growth
1,COc1ccc2ccccc2c1/C=N/N1CCCCC1,84% (inactive)
2,CC(C)Oc1ccc2cc(-c3nn(CC4CCNCC4)c4ncnc(N)c34)ccc2c1,83.6% (inactive) and 15.2% (inactive)
3,N#CC(=S)Nc1ccc(F)cc1,13.1% [100 µM] (inactive) and -70.2% [100 µM] (active)
4,CNC(=O)c1cccnc1,105% (inactive)
5,COC(=O)C(C(=O)C(=O)NC1Nc2ccc(C)cc2S1)c1nc2ccc(Cl)cc2[nH]c1=O (stereo not given),79.7% [100 µM] (inactive) and 65.5% [100 µM] (inactive)
6,CN(C)c1ccc(/C=C(\C#N)c2ccccc2)cc1,23.6% (inactive) and 24.5% (inactive) and 33% (inactive)
7,C[C@]12CC[C@@H]3c4ccc(OS(N)(=O)=O)cc4CC[C@H]3[C@@H]1CCC2=O,15.4% [100 µM] (inactive) and 44.8% [100 µM] (inactive)
8,OCc1ccccn1,95.3% (inactive)
9,Oc1ccccc1C=NCC1CCC(CN=Cc2ccccc2O)CC1 (stereo not given),66% (inactive)
10,C=CC1=C(C)C2=NC1=CC1=NC(=C(CC)/C1=C\O)C=C1N=C3C(=C1C)C(=O)[C@H](C(=O)OC)C3=C1NC(=C2)[C@@H](C)[C@@H]1CCC(=O)O,16.5% [100 µM] (inactive) and 5.87% [100 µM] (active)
11,CC1(c2ccc3ccccc3c2)CCC(=O)O1 (stereo not given),106% (inactive)
12,COc1cc2c(cc1C1COc3cc4occc4cc3C1=O)OCO2 (stereo not given),65.2% [100 µM] (inactive) and 62.9% [100 µM] (inactive)
13,CC(=N\N=C\c1ccccn1)/C(C)=N/N=C/c1ccccn1,76.4% [100 µM] (inactive) and 78.5% [100 µM] (inactive)
14,COc1cc2c3cc1Oc1c(OC)c(OC)cc4c1C(Cc1ccc(O)c(c1)-c1cc(ccc1OC)CC3N(C)CC2)N(C)CC4 (stereo not given),10.3% [100 µM] (inactive) and -92.9% [100 µM] (active)
15,O=C(CCc1ccc(O)c(O)c1)c1ccc(O)c(O)c1O,-69.8% [100 µM] (active) and -72.6% [100 µM] (active)
16,C/C(=C\COc1cc(O)c2c(c1)C(=O)c1cc(C)cc(O)c1C2=O)CCC1OC1(C)C (stereo not given),20.6% [100 µM] (inactive) and 2.66% [100 µM] (active)
17,CC1CC(=O)N(N(C)C)C2(C#N)C(=O)N=C(N)C12C#N (stereo not given),-67.7% [100 µM] (active) and -64.1% [100 µM] (active)
18,COc1cc(C(=O)c2ccc3c(c2)OCO3)cc(OC)c1OC,23.2% (inactive) and 14.8% (inactive)
19,C/C(O)=C/c1nc2sc(C)c(C)c2c(=O)s1,10.6% [100 µM] (inactive) and 6.54% [100 µM] (active)

# Same assay, conditions: 50 µM
row,Compound,growth
1,CC1(C)OB(c2ccc(Cn3cc(F)c(=O)[nH]c3=O)cc2)OC1(C)C,19.1% (inactive)
